# Laboratory results: article PMC4336329 (PLoS ONE, 2015)
# The campaign covered roughly 310,000 compounds. About 14,000 (4.5%) showed an effect of 50% or more. Effects have a minus sign here. Only a selection was taken, and strong results are over-represented in it overall.
# Target: human ether-à-go-go-related gene (hERG) potassium channel (human, UniProt Q12809)
# Assay: primary screen, population patch clamp on CHO cells stably expressing hERG; higher = less effect of the substance
# 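Further: peak tail current of the secondary pulse compared with the same well before compound.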
# Chain of human ether-à-go-go-related gene (hERG) potassium channel (Q12809 whole entry, looked up): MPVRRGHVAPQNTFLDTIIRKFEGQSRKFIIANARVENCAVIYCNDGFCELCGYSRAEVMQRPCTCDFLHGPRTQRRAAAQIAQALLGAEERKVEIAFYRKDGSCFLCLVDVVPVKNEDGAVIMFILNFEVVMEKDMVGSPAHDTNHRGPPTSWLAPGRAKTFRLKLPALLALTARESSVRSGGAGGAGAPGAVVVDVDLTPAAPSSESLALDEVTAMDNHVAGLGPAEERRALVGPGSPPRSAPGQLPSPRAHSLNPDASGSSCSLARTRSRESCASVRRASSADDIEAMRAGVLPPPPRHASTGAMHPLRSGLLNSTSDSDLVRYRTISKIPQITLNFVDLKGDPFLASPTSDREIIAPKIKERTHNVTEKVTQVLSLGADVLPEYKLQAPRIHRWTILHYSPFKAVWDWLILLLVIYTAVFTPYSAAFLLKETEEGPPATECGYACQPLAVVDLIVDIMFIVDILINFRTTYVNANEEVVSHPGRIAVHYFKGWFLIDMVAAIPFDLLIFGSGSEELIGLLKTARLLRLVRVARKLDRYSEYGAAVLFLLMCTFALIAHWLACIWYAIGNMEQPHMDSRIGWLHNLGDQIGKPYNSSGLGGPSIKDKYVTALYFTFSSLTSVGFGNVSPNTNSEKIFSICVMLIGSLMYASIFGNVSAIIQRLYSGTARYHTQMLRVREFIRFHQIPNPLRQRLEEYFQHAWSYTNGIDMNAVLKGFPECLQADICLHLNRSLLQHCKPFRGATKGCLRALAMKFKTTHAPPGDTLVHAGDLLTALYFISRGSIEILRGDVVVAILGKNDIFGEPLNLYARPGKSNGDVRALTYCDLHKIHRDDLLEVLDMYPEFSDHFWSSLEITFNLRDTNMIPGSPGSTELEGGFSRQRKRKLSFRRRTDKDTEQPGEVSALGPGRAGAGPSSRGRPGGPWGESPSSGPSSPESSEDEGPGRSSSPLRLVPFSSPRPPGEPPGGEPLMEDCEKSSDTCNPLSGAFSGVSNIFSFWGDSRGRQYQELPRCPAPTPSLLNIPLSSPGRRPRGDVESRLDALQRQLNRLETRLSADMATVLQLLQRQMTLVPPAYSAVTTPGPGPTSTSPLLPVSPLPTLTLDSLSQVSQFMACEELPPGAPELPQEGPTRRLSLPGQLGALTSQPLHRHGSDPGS
row,Structure (SMILES),"hERG current change (%, negative = inhibition) at 10uM [%]"
1,Cc1ccc(-c2cc(C(F)F)n3ncc(C(=O)N4CCCc5ccccc54)c3n2)cc1,3.94
2,O=C(CSc1nc2c(sc3ccccc32)c(=O)n1CCCN1CCOCC1)NC1CCCC1,-64.7
3,O=c1[nH][nH]c(-c2ccccc2)c1C=Nc1ccc(Cl)cc1,-23
4,Cc1ccc2c(c1)C(c1ccccc1)N(C(=O)c1ccc(S(=O)(=O)N3CCOCC3)cc1)CC(=O)N2 (stereo not shown),-19.1
5,COc1cc(OC)c(C(=O)NC2CCCCCC2)cc1OC,-3.27
6,CCOc1ccccc1C(=O)Nc1cc(Cl)ccc1O,14.7
7,COc1ccc(/C=N/NC(=O)Cn2cnc3ccccc3c2=O)cc1OC,-6.77
8,CC(C)(C)c1ccc(C(=O)N/C(=C\c2cccc([N+](=O)[O-])c2)C(=O)Nc2cccc(C(=O)O)c2)cc1,12.7
9,Cc1cc(C)c2nc(-c3ccccn3)cc(C(=O)Nc3cc(C)on3)c2c1,10.4
10,CCOC(=O)C1(Cc2ccccc2)CCCN(Cc2ccc(OCCO)cc2)C1 (stereo not shown),-1.04
11,CN(CC1CCOCC1)C(=O)c1ccc2nc(Cc3cccc(Cl)c3)oc2c1,-69.7
12,Cc1cccc(OCCNc2ccc([N+](=O)[O-])cn2)c1,-21.3
13,CCOCCN1CCN(c2nnc3n2-c2ccc(Cl)cc2C(c2ccccc2Cl)=NC3)CC1.O=CO,-76.5
14,Nc1ccc(SCCN2C(=O)c3ccccc3C2=O)cc1,-1.22
15,O=C(Nc1cnc2ccccn2c1=O)c1ccc(Cl)cc1,-23
16,CCOC(=O)c1sc2nc(SCC(=O)N(CC)CC)n(CCCN3CCCC3=O)c(=O)c2c1C,-32.4
17,O=C(NC1CCCCC1)C1CCC(CNS(=O)(=O)c2ccccc2)CC1 (stereo not shown),10.3
18,COC(=O)C(NS(=O)(=O)c1ccc(NC(C)=O)cc1)C(C)C (stereo not shown),-0.58
19,COCCn1c(SCCCC(=O)c2ccc(Br)cc2)nnc1-c1ccncc1,-60.7
20,O=C(CN1CCN(S(=O)(=O)c2ccc(Br)cc2)CC1)Nc1ccccc1F,-62.5
21,COc1ccc(CCN(C)C(=O)CSc2nnc(-c3ccco3)o2)cc1OC,-21.3
22,CNC(=O)c1ccsc1NC(=O)CS(=O)(=O)c1ccc(Cl)cc1,-38.6
23,CCc1ccc(S(=O)(=O)NC2CC(C)(C)NC(C)(C)C2)cc1,5.09
24,O=C(NCc1ccccn1)c1ccc(NS(=O)(=O)c2cccc(Cl)c2)cc1,7.73

row,Structure (SMILES),"hERG current change (%, negative = inhibition) at 10uM [%]"
1,CCOCC(=O)N1CCN(c2ccc([N+](=O)[O-])cc2)CC1,-71.8
2,Cn1cc(C(=O)NC2CCCCC2)c(=O)c2cc(S(=O)(=O)N3CCOCC3)ccc21,11.8
3,OC(CN1CCN(c2cccc(Cl)c2)CC1)c1ccc(F)cc1 (stereo not shown),-47.2
4,CCOC(=O)C1CSC(CC(=O)Nc2ccc(Cl)c(Cl)c2)C(=O)N1 (stereo not shown),-24.2
5,CCCCc1nc2cc(C(=O)NCc3ccccn3)ccc2o1,2.61
6,O=C(NCc1ccco1)c1cc(-c2ccccc2)nn1CC1CC(c2cccnc2)=NO1 (stereo not shown),-63.9
7,O=C(COc1ccc(-c2nnc(N3CCCCC3)c3ccccc23)cc1)N1CCCCC1,-32.3
8,COC(=O)C1=CN(CCCN2CCCC2=O)C=C(C(=O)OC)C1c1cccs1,-25.1
9,CN(C)CCNC(=O)c1cc2c(s1)-c1ccc(Cl)cc1SC2,-81.1
10,CN(C)CC(O)COC(c1ccc(Cl)cc1)c1ccc(Cl)cc1 (stereo not shown),-75.8
11,Cc1ccc2nc(SCC(=O)N3c4ccccc4CC3C)c(C)cc2c1 (stereo not shown),7.54
12,O=C(CNc1cccc(S(=O)(=O)N2CCCCC2)c1)Nc1cccc(F)c1,-9.9
13,COc1ccc(OC)c(S(=O)(=O)NC2CCN(Cc3ccccc3)CC2)c1,-4.92
14,CC(C(=O)NC(N)=O)N1C(=O)NC(c2ccccc2)(c2ccccc2)C1=O (stereo not shown),-14.9
15,COc1ccc(CN2CCN(C3CCC3)CC2CCO)c(C)c1C (stereo not shown),0.432
16,O=C(Nc1cccc(-c2cccc(F)c2)c1)C1CCN(Cc2ccco2)CC1,-67.5
17,COc1ccc(N(C)C(=O)c2cnc(N3CCN(c4ncccn4)CC3)c3ccccc23)cc1,-11.8
18,Fc1ccccc1CSc1nnc2ccc(-c3ccncc3)nn12,-43.1
19,Cc1oc(-c2cccs2)nc1CN1CCN(CC(C)C)C(CCO)C1 (stereo not shown),5.96
20,CCOC(=O)CN(C(=O)c1ccccc1[N+](=O)[O-])C(C)(C)C,9.73
21,O=C(c1ccc(Cl)cc1)C1CCN(C(=O)c2ccccc2)CC1,-34.3
22,COC(=O)c1[nH]c(C)c(/C(O)=C2\C(=O)C(=O)N(CCN(C)C)C2c2cccs2)c1C (stereo not shown),16.9
23,O=C(CNc1cccc(C(F)(F)F)c1)Nc1cccc(S(=O)(=O)N2CCCC2)c1,-6.44
24,COc1cc(OC)c2ccc(=O)oc2c1C(CC(=O)N1CCCC(C)C1)c1ccc2c(c1)OCO2 (stereo not shown),4.24

row,Structure (SMILES),"hERG current change (%, negative = inhibition) at 10uM [%]"
1,N=c1c2c(-c3ccccc3)c(-c3ccccc3)n(Cc3ccco3)c2ncn1CCN1CCOCC1,-75.9
2,Cc1sc(NC(=O)C2CCCCC2C(=O)O)c(C(N)=O)c1-c1ccc(C(C)C)cc1 (stereo not shown),-9.39
3,COc1ccc(NC(=O)C2CCCN(c3c4c(nc5ncnn35)CCC4)C2)cc1 (stereo not shown),-61.6
4,CCCCCOC(=O)c1ccccc1C(=O)O,16.1
5,COCCn1c(SCC(=O)Nc2c(C)n(C)n(-c3ccccc3)c2=O)nc2ccccc2c1=O,-19.6
6,Cc1ccc(NC(=O)c2cccc(S(=O)(=O)N(C)c3ccccc3)c2)cc1S(=O)(=O)N1CCOCC1,9.04
7,Cc1cccc(NC(=O)[C@H](Cc2ccccc2)NC(=O)[C@@H]2Cc3ccccc3CN2)c1,-0.0161
8,O=S(=O)(c1ccccc1)c1nc(NCc2ccccc2)sc1Cl,-9.88
9,COc1cccc(-n2c(CN3CCN(c4ccccc4)CC3)nc3ccc([N+](=O)[O-])cc3c2=O)c1,-8.34
10,Cc1cccc(NC(=O)CNC(=O)c2ccc(-n3cncn3)c([N+](=O)[O-])c2)c1C,-9.18
11,COc1ccccc1OCC(=O)N(Cc1nnc(-c2ccccc2Cl)o1)C1CC1,-44.2
12,CCc1ccc(OCC(O)CN2CCN(c3ccccn3)CC2)cc1.Cl (stereo not shown),-67.4
13,Cn1cnc2c1c(=O)n(Cc1cccc(F)c1)c(=O)n2C,12
14,CC(C)(C)NC(=O)COC(=O)c1ccccc1NC(=O)c1ccco1,-7.06
15,COc1ccc(C2=CC(=O)N(Nc3ccccc3)C2=O)cc1,24.6
16,Cn1cc(CN2CCN(CCc3ccccc3)C(CCO)C2)cn1 (stereo not shown),4.52
17,CCc1cccc(NC(=O)CCc2c(C)nn(-c3ccc(N4CCCCC4)nn3)c2C)c1,-19
18,CCOC(=O)c1ccccc1NC(=O)COC(=O)C1=COCCO1,4.78
19,COc1ccc(CNC(=O)[C@H](C)N2C(=O)N3CCc4c([nH]c5ccc(OC)cc45)[C@@]3(C)C2=O)cc1,9.36
20,Cc1ccc2nc(-c3ccccc3O)c(Nc3ccc4c(c3)OCCO4)n2c1,9.98
21,CCN(CC(=O)Nc1c(F)cccc1F)C(=O)c1cccc(-n2cccc2)c1,-27.1
22,CC(=O)CCc1ccc(OCCCCn2cncn2)cc1,-4.29
23,CCOC(=O)c1cc(CC)sc1NC(=O)Cc1ccccc1,25.9
24,COc1ccccc1N1CCN(C(=O)CCC(=O)N2CCN(c3ccc(F)cc3)CC2)CC1,-17

row,Structure (SMILES),"hERG current change (%, negative = inhibition) at 10uM [%]"
1,O=S(=O)(c1ccccc1)N(CC(O)COc1ccccc1)c1ccccc1 (stereo not shown),-26.6
2,Cc1ccc([N+](=O)[O-])cc1S(=O)(=O)N1CCN(C)CC1,0.51
3,Cn1c(=O)c(C(=O)CN2CCCCCC2)c(N)n(Cc2ccccc2)c1=O,-13.5
4,N=c1c(C(=O)NC2CCCCC2)cc2c(=O)n3ccccc3nc2n1Cc1cccnc1,-73.3
5,CCC(=O)Nc1cc2c3c(c1)CCC(=O)N3CCC2,1.44
6,O=c1c(/C=N/O)c(Nc2ccccc2)nc2ccccn12,-13.5
7,CC(C)CN(CC(C)C)c1ccc(C=C2C(=O)NC(=S)NC2=O)cc1[N+](=O)[O-],9.99
8,O=C(Cn1ccc([N+](=O)[O-])n1)Nc1nc2ccccc2s1,-45.8
9,CCN(CC)CCOC(=O)c1ccc(NC(=O)/C=C/c2cccs2)cc1.Cl,-76.3
10,Cc1cc(C)c2c(CN3CCN(Cc4ccc5c(c4)OCO5)CC3)cc(=O)oc2c1C,-45.8
11,COCC(=O)N(CCc1ccc(OC)c(OC)c1)Cc1nc2ccccc2c(=O)[nH]1,-8.28
12,CCN1CCN(c2ccc(N3CCN(S(=O)(=O)c4ccc(C)c([N+](=O)[O-])c4)CC3)nn2)CC1,-56.6
13,Cn1c(NCc2ccco2)nc2c1c(=O)n(Cc1ccc(Cl)c(Cl)c1)c(=O)n2C,-15.6
14,COc1ccc(-n2c(=O)c3ccccc3n(CC(=O)c3ccccc3)c2=O)cc1OC,-1.32
15,C#CCNC(=O)C1=C[C@@H](c2ccc(Br)cc2)C[C@@H](OCc2ccc(CO)cc2)O1,16.6
16,COCOc1ccc(-c2oc3c(C/C=C(\C)CCC=C(C)C)ccc(O)c3c(=O)c2OCOC)c(OCOC)c1,-9.2
17,Oc1cc2c(cc1CN1CCc3ccccc3C1)OCO2,-0.697
18,CCCOc1ccc(C(=O)N2CCN(Cc3ccc4c(c3)OCO4)CC2)cc1,-67.7
19,COc1cc2c(C(=O)N3CCN(C)CC3)c(C)n(C)c2cc1Br,-9.17
20,CNC(=O)c1ccsc1NC(=O)CCS(=O)(=O)c1ccc(Cl)cc1,-18.1
21,Cc1ccc(F)c(NC(=O)C2CCCCC2C(=O)O)c1 (stereo not shown),8.23
22,CCOC(=O)/C=C(\C)Sc1cc(=O)oc2ccccc12,-40.4
